High-throughput results as filed in PubChem BioAssay.
MARV entry inh – qHTS for inhibitors of binding or entry into cells for Marburg Virus. Marburg virus pseudotyped entry inhibition, cell reporter. Potency, µM (series often up to 37.8 µM), for the others: at the highest dose activity change, negative = inhibition, actives largely listed as inhibitors. 300,000 tested, 1.8% active; calls by dose curve; tested in HEK293 cells; also: potency is read from the fitted curve at half-maximal effect
HCMV antiviral – qHTS Assay for inhibitors of the human cytomegalovirus (HCMV). HFF cells, HCMV-luciferase reporter, 72 h; hits give low values. activity change, negative = inhibition, % at 57.5 µM. 410,000 tested, 4.5% active; in the data active = activity change below about -60%; inconclusive = no clear call, values can overlap the other calls; inactive = above about -39%
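Cell-based, HFFs, 1000 cells/well, 16 h 37C; cpds in DMSO + HCMV-luc, MOI 1 PFU/cell; 72 h 37C; OneGlo luminescence after 5 min RT; norm. to buffer vs Salinomycin 10uM.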
Giardia FBPA inh – qHTS Assay for Inhibitors of Fructose-1,6-bisphosphate Aldolase from Giardia Lamblia. A8B2U2. purified Giardia FBPA. Potency, µM (top dose mostly 59.6 µM), inactives show at the top dose activity, negative = inhibition, actives largely listed as inhibitors. 290,000 tested, 0.71% active; also: potency is read from the fitted curve at half-maximal effect; nearly all actives have a fitted effect of over 55% in size
Target sequence (A8B2U2 whole entry, looked up): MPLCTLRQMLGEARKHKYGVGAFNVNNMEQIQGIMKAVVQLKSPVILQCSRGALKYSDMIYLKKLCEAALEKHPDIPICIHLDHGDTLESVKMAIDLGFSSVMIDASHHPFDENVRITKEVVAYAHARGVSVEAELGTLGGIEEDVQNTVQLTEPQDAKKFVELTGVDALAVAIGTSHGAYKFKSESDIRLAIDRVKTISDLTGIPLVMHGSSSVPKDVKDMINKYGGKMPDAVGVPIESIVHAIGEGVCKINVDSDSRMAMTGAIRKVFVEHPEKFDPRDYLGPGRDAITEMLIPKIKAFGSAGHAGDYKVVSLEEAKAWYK
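Giardia FBPA (40 nM reagent) was preincubated 10 min at RT with compound (up to 57.5 uM final), then substrate plus GAPDH/TPI/NAD/arsenate coupling system with diaphorase/resazurin was added; resorufin fluorescence (525/598 nm) was read after 20 min.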
HCV inh – qHTS Assay for Inhibitors of Hepatitis C Virus (HCV); Huh7.5.1 HCVcc-Cre infection, luciferase reporter, 44 h; Potency, µM (highest dose often 41.8 µM), inactives show top-dose activity change, negative = inhibition, actives largely listed as inhibitors; 340,000 tested, 3.4% active; also: potency is read from the fitted curve at half-maximal effect
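A cell-based infection assay in which seeded cells (1,000 per well) receive test compound after 4 h, are inoculated with HCVcc-Cre at approximately 0.5 moi, and are incubated 44 h before luminescence detection.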
LASV entry inh – qHTS for Inhibitors of binding or entry into cells for Lassa Virus; AID 540256, 2011; Potency, µM (doses to about 37.9 µM), for the others: at the top dose activity change, negative = inhibition, usual class: inhibitors; Lassa virus pseudotype entry inhibition, cell reporter; 300,000 tested, 1.2% active; calls by dose curve; tested in HEK293 cells; also: potency is read from the fitted curve at half-maximal effect; nearly all actives have a fitted effect of over 50% in size
FMDV antiviral – High Throughput Screening for Foot and Mouth Disease Virus Antivirals; 410,000 tested, 1.2% active; Potency, µM (top dose mostly 57.9 µM), without a hit: top-dose activity change, negative = inhibition, most hits filed as inhibitors; FMDV antiviral cell-based qHTS; calls by dose curve; tested in HEK293T cells; also: read-out not given here; potency is read from the fitted curve at half-maximal effect; nearly all actives have a fitted effect of over 45% in size
Numbers without * were called inactive; ? = inconclusive; nt = no result shown; [ ] = remark or other dose. Hits are enriched below; roughly 8.3% of the tested compounds scored in any of these assays. Unless noted, calls follow the shape of the dose curve; as a rule, active = well fitted curve in the direction sought with a large enough effect; inconclusive = small, poorly fitted or top-dose-only effect, or another doubt; inactive = no such curve, though single readings can be large; an effect the other way counts as inactive or inconclusive. % is scaled to controls: 0 for no effect and ±100 for the full control effect.

SMILES	MARV entry inh	HCMV antiviral	Giardia FBPA inh	HCV inh	LASV entry inh	FMDV antiviral
Cc1cccc(N2C(=O)CC(Sc3nccc(C)n3)C2=O)c1 (centres undefined)	11.1%	-97.6*	7.0%	-11.5%	-4.5%	-9.9%
O=C(O)C(=Cc1ccccc1Cl)c1ccccc1	nt	nt	nt	nt	nt	-11.2%
CC(C)CC(CSc1ccc(Br)cc1)N1CCN(C)CCC1=O (centres undefined)	nt	nt	3.4%	nt	nt	nt
CC(=O)Nc1ccc(-c2csc(NC(=O)Cc3cccc(F)c3)n2)cc1	?	-2.5	-3.3%	7.94µM*	?	-3.0%
O=C(Nc1ccccc1)c1cc2ccc3ccccc3c2s1	?	152.0	-0.7%	11.2µM*	10.5%	41.6%
COc1ccc(CCN2C(=O)c3oc4cc(C)cc(C)c4c(=O)c3C2c2ccc(F)cc2)cc1OC (centres undefined)	5.1%[46.1 µM]	-4.0	nt	nt	3.1%[46.1 µM]	0.1%
CCn1c(=O)c(C(=O)Nc2ccc(C)cc2C)c(O)c2ccccc21	1.8%	nt	13.2%	10µM*	9.2%	17.8%
O=C1C(=O)N(Cc2cccnc2)[C@@H](c2ccccn2)/C1=C(/O)c1ccc(F)cc1	22.4%	nt	nt	nt	nt	nt
Cc1onc(-c2ccccc2[N+](=O)[O-])c1-c1ccccc1[N+](=O)[O-]	nt	-8.3	nt	nt	nt	nt
CC1COc2ccccc2N1S(=O)(=O)c1ccc(Cl)cc1 (centres undefined)	?	-5.8	-8.0%	-6.8%	-19.0%[46.1 µM]	-19.0%
Cc1cccc(C)c1NC(=O)CCCSc1nnc(-c2ccc(F)cc2)n1-c1ccccc1	?	-68.7*	12.1%	?	?	?
COc1cc(O)ccc1-c1nc2ccc(Br)cn2c1Nc1ccccc1C	?	14.4	nt	nt	?	?
Cn1sc(=O)n(Cc2ccccc2)c1=O	nt	nt	-24.8%	nt	nt	nt
COCCNC(=S)N(CCc1c(C)[nH]c2ccc(C)cc12)Cc1ccco1	?	12.9	-9.1%	?	-30.0%[46.1 µM]	11.9%
Cc1cc(C)n(-c2cccc(C(=O)NCC3Cc4cccc(-c5ccccn5)c4O3)c2)n1 (centres undefined)	nt	nt	nt	nt	nt	-27.9%
COc1ccccc1NS(=O)(=O)c1ccc2oc(SCc3ccc(F)cc3)nc2c1	?	-37.4	0.2%	35.5µM*	?	?
N#Cc1cccc(NC(=O)CSc2ccc3c4c(cccc24)C(=O)c2ccccc2-3)c1	?	?	13.5%	8.91µM*	?	-16.9%
CCC1CCCCC1	nt	nt	5.3%	nt	nt	nt
CC(C)NC(=O)c1cnn2c1NC(c1cccs1)CC2C(F)(F)F (centres undefined)	-7.5%	?	1.9%	2.82µM*	1.4%	12.2%
Cc1oc(-c2ccc(Cl)cc2)nc1Cn1c(=O)cc(-c2ccccc2)c2c(C)nn(C)c21	nt	-6.0	nt	nt	6.3%[46.1 µM]	6.9%
CCCCN1C(=O)c2[nH]nc(-c3ccccc3O)c2C1c1ccc(OCc2ccccc2)cc1 (centres undefined)	?	-108.0*	nt	nt	?	0.0%
CCCCS(=O)(=O)N1CCN(C(=N)N[N+](=O)[O-])CC1	10.2%[46.1 µM]	-62.4*	0.2%	21.1%	21.5%	-7.8%
O=C1C2=C(C(=O)c3ccccc31)[C@H]1O[C@](c3ccsc3)(Cc3c1ccc1ccccc31)O2	14.9%[14.2 µM]	nt	nt	nt	nt	nt
CCCCCn1c(=O)c(C(=O)Nc2ccccn2)c(O)c2ccccc21	nt	-97.7*	-13.6%	?	nt	-17.0%
CCn1ccnc1CN1CCC(n2nccc2NC(=O)c2ccccc2OC)CC1	2.6%[46.1 µM]	5.5	nt	9.5%	-4.9%[46.1 µM]	10µM*
CC1CCCC(C)N1C(=O)CSc1nnnn1-c1cccc2c1CCCC2 (centres undefined)	-15.7%	-38.3	-0.6%	1.1%	-13.2%	?
C=CC[C@]12CC=CC(=O)[C@@]1(O)O[C@H](c1ccc(OC)c(OC)c1)[C@H]2C	nt	-8.9	nt	-22.4%	nt	20µM*
